Reference: PubChem BioAssay (NCATS)
Inconclusive results are not listed. Activity calls are given as the source filed them. Unless noted, calls follow the shape of the dose curve; as a rule, active = well fitted curve in the direction sought with a large enough effect; inconclusive = small, poorly fitted or top-dose-only effect, or another doubt; inactive = no such curve, though single readings can be large; an effect the other way counts as inactive or inconclusive.

Tests used:
[1] = Confirmation and Secondary Assay for Modulators of Hemoglobin Beta Chain Splicing at IVS2 654 locus (AID 910);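 also: per-well total GFP intensity by laser scanning cytometry after 2-day treatment; % of control where 0% means no effect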
Procedure, shortened: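 HeLa cells stably carrying EGFP interrupted by mutant beta-globin IVS2-654 intron (CMV-driven) were treated with compound for 2 days at 37C; corrected splicing was scored as total peak GFP intensity per well (488 nm excitation, 500-520 nm emission).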

[2] = Confirmation and Secondary Assay for Modulators of Hemoglobin Beta Chain Splicing at IVS2 705 locus (AID 930);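 also: HeLa cells stably expressing the EGFP-705 splicing reporter; % of control where 0% means no effect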
Procedure, shortened: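 Restored EGFP fluorescence after 2-day compound exposure reports splicing correction in IVS2-705 EGFP reporter HeLa cells; positive control was 500 nM splice-blocking PNA oligo. Signal measured as well total peak GFP intensity (488 nm excitation).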

[3] = qHTS Assay for Lipid Storage Modulators (AID 1519; calls by dose curve; also: potency is read from the fitted curve at half-maximal effect; as to activity change, negative = inhibition: % is scaled to controls: 0 for no effect and ±100 for the full control effect); settings: Drosophila S3 cells, BODIPY lipid droplet/cell ratio, laser cytometry, cells loaded with oleic acid; for activity change, negative = inhibition: at 57.5 µM (top of the series)
Procedure, shortened: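 Cells seeded at 5,000 per well were treated with compounds over a concentration series and loaded with oleic acid (400 uM, as added). Lipid droplet fluorescence (488 nm excitation, 500-530 nm channel) was read by laser-scanning cytometry and normalized to 20 uM Triacsin C.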

[4] = target: Ubiquitin carboxyl-terminal hydrolase 1 (Homo sapiens) (UniProt O94782); assay: Inhibitors of USP1/UAF1: Pilot qHTS (AID 504865);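 also: rhodamine fluorescence freed from ubiquitin-rhodamine substrate followed over time; top concentration of the series differs between compounds; % is scaled to controls: 0 for no effect and ±100 for the full control effect; nearly all actives have a fitted effect of over 35% in size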
Sequence of Ubiquitin carboxyl-terminal hydrolase 1 (Homo sapiens) (O94782 whole entry, looked up): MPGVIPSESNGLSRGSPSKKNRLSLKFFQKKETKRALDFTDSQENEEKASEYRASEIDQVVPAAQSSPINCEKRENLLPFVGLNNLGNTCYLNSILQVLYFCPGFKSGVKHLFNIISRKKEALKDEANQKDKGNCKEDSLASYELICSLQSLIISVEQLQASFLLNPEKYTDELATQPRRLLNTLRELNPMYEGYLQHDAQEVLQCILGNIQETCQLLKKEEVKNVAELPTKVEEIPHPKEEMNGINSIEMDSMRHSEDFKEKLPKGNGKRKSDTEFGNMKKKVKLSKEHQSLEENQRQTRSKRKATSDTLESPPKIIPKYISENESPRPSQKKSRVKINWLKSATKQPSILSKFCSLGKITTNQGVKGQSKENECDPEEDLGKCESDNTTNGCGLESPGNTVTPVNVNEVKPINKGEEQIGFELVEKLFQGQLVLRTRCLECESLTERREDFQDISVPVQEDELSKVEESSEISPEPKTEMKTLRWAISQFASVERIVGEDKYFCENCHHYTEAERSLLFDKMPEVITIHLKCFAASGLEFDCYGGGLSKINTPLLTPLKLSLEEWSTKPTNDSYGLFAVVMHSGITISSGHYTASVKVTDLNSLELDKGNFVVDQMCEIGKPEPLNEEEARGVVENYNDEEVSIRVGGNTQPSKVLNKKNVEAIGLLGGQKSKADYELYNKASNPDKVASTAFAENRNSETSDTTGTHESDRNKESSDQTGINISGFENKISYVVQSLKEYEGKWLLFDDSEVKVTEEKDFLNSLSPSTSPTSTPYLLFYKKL
Procedure, shortened: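 1nM USP1/UAF1 + cpd, 15 min RT; start w/ Ub-Rho 150nM final; kinetic FL 480/540 nm, 6 reads q60 s. Buffer 50mM HEPES pH 7.8, 0.5mM EDTA, 1mM TCEP, 0.01% Tween-20, 0.1 mg/ml BSA.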

[5] = target: DNA dC->dU-editing enzyme APOBEC-3G (Homo sapiens) (UniProt Q9HC16); assay: qHTS for inhibitors of Vif-A3G interactions: Validation (AID 588379); also: 0% is about no effect
Sequence of DNA dC->dU-editing enzyme APOBEC-3G (Homo sapiens) (Q9HC16 whole entry, looked up): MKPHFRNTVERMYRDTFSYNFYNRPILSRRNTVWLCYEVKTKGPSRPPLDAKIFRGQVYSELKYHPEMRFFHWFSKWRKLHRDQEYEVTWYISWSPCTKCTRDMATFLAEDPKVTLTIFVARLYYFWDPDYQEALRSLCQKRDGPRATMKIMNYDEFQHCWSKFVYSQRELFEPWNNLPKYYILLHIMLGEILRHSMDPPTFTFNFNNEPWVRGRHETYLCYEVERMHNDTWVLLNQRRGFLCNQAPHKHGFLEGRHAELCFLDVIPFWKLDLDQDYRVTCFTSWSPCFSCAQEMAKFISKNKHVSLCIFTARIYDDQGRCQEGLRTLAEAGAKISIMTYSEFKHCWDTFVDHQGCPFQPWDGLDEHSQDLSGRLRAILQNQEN
Procedure, shortened: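 Yellow fluorescence (Ex 488, Em 500-530) of Vif-coexpressing HeLa A3G-eYFP cells, scanned by Acumen cytometer, reports blocked A3G degradation. Cells plated at 700/well overnight at 37 deg C before compound addition, then a further overnight compound incubation at 37 deg C.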

[6] = target: Cytochrome P450 3A4 (Homo sapiens) (UniProt P08684); assay: qHTS Assay for Inhibitors and Substrates of Cytochrome P450 3A4 (AID 884); also: nearly all actives have a fitted effect of over 50% in size; also: potency is read from the fitted curve at half-maximal effect; as to activity change, negative = inhibition: % is scaled to controls: 0 for no effect and ±100 for the full control effect
Sequence of Cytochrome P450 3A4 (Homo sapiens) (P08684 whole entry, looked up): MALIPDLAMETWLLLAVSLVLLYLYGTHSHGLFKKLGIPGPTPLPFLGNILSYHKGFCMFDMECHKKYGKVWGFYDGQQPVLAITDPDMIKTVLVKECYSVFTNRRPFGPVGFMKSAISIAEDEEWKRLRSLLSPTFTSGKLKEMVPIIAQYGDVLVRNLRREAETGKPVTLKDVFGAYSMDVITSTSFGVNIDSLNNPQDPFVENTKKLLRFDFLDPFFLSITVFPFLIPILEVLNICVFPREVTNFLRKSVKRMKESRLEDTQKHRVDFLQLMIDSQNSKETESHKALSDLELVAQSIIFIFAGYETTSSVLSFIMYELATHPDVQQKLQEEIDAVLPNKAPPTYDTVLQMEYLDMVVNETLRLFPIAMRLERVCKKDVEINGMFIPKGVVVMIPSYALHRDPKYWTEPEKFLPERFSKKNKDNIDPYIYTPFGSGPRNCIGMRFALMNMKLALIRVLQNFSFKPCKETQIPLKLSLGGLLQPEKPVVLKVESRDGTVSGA
Procedure, shortened: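 Luminescent readout of luciferin produced by CYP3A4 (20 nM) dealkylation of Luciferin-PPXE, 25 uM (its KM). NADPH-driven reaction ran 60 min at RT after 10 min compound preincubation; data scaled to 57 uM ketoconazole as 100% inhibition.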

[7] = target: Cytochrome P450 3A4 (Homo sapiens) (UniProt P08684); assay: qHTS Assay for Activators of Cytochrome P450 3A4 (AID 885); also: nearly all actives have a fitted effect of over 65% in size; also: potency is read from the fitted curve at half-maximal effect
Procedure, shortened: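 Human CYP3A4 dealkylates Luciferin-PPXE to luciferin, which luciferase detection converts to light. Substrate was at its KM (25uM), buffer 200mM KPO4, reaction 60 min at RT.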

[8] = target: Luciferin 4-monooxygenase (Photinus pyralis) (UniProt P08659); assay: Biochemical firefly luciferase enzyme assay for NPC (AID 624030);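 also: purified P. pyralis luciferase at 10 nM with luciferin and ATP substrate; 0% = DMSO and -100% = full luciferase inhibition by PTC124 control; nearly all actives have a fitted effect of over 70% in size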
Sequence of Luciferin 4-monooxygenase (Photinus pyralis) (P08659 whole entry, looked up): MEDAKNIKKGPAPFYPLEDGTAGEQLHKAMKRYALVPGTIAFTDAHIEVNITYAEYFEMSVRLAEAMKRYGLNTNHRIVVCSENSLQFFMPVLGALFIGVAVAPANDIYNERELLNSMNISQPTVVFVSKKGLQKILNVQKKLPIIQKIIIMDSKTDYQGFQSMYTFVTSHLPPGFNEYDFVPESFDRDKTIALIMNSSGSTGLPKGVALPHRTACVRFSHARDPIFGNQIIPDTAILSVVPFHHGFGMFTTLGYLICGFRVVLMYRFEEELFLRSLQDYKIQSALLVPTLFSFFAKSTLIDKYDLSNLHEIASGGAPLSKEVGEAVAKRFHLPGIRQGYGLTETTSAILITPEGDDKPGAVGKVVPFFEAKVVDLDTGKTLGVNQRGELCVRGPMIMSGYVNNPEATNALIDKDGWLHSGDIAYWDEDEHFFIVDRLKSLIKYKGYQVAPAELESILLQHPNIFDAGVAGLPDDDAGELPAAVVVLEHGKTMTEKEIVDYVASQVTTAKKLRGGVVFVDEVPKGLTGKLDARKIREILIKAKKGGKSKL
Procedure, shortened: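 Counter-screen for direct inhibition of the luciferase enzyme by approved-drug library compounds, run at 10 nM enzyme in 50 mM Tris acetate (final). Luminescence was read within 5 min of enzyme-buffer addition and normalized to PTC124 versus DMSO (0%).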

[9] = measured here: cell count channel max response
[10] = measured here: lipid channel max response

Compound	Potency [1]	Potency [2]	activity change, negative = inhibition [3]	max response [3, 9]	max response [3, 10]	Potency [4]	outcome [5]	Potency [6]	Potency [7]	Potency [3]	Potency [8]
CC(=O)OC1C[C@]2(C)C(C(C)=O)CCC2C2CCC3=CC(=O)CC[C@@]3(C)C12 (stereo partly drawn)	inactive	inactive	9.05% (inactive)	25.2%	39.7%	inactive	–	–	–	–	–
COC1C(O)CC(=O)OC(C)C/C=C/C=C/[C@@H](OC2CCC(N(C)C)C(C)O2)C(C)C[C@@H](CC=O)[C@@H]1O[C@H]1OC(C)[C@H](O[C@@H]2C[C@@](C)(O)C(O)C(C)O2)C(N(C)C)C1O (stereo partly drawn)	inactive	inactive	4.53% (inactive)	15.4%	26.5%	inactive	–	–	–	–	–
C=C1CCC2C(C)(CO)C(O)CCC2(C)C1C/C=C1\C(=O)OCC1O (stereo not drawn)	–	–	-0.167% (inactive)	24.9%	25.5%	–	inactive	–	–	–	–
COc1c(-c2coc3cc4c(cc3c2=O)CC(O)C(C)(C)O4)ccc2c1C=CC(C)(C)O2 (stereo not drawn)	inactive	inactive	–	-20.3%	-70.3%	–	–	inactive	2.51 µM (active)	0.0708 µM (active)	–
NC1(C(=O)O)CCCC1	inactive	inactive	-0.822% (inactive)	7.47%	7.88%	inactive	–	–	–	–	–
COC1C=CC23c4cc5c(cc4CN(CC2O)C3C1)OCO5 (stereo not drawn)	inactive	inactive	-1.59% (inactive)	30.3%	31.3%	inactive	–	–	–	–	–
CC(=O)[C@]1(O)CCC2C3CCC4=CC(=O)CC[C@@]4(C)C3CC[C@]21C (stereo partly drawn)	inactive	inactive	5.01% (inactive)	6.92%	12.7%	inactive	–	–	–	–	–
CC1(C)CCC[C@]2(C)C3CC(=O)O[C@@]3(C)CC[C@H]12 (stereo partly drawn)	–	–	5.49% (inactive)	5.53%	11.1%	–	inactive	–	inactive	–	–
C=C1C[C@@]23C[C@@]1(O)CC[C@@H]2[C@]12C=C[C@@H](O)[C@](C)(C(=O)O1)[C@@H]2[C@@H]3C(=O)O	–	–	-1.64% (inactive)	0.496%	0.595%	–	inactive	–	–	–	–
C[C@@H]1C(=O)O[C@H]2[C@@H](O)[C@@]34[C@H]5CC(C(C)(C)C)[C@]36[C@@H](OC(=O)[C@@H]6O)O[C@@]4(C(=O)O5)[C@@]12O (stereo partly drawn)	–	–	7.16% (inactive)	-2.81%	2.02%	–	inactive	–	–	–	–
CCC(C)C(=O)O[C@H]1C[C@@H](C)C=C2C=C[C@H](C)[C@H](CC[C@@H]3C[C@@H](O)CC(=O)O3)C21 (stereo partly drawn)	–	–	-9.81% (inactive)	22%	13.2%	–	inactive	–	–	–	–
COC(=O)C(O)C1C(C)(C)C(OC(C)=O)C2CC3=C4CC(=O)OC(c5ccoc5)[C@]4(C)CCC3[C@@]1(C)C2=O (stereo partly drawn)	inactive	inactive	0.311% (inactive)	4.91%	8.34%	–	–	10 µM (active)	inactive	–	–
C[C@]12CCC(=O)C=C1CCC1C2C(O)C[C@]2(C)C1CC[C@]2(O)C(=O)CO (stereo partly drawn)	inactive	inactive	12.8% (inactive)	7.87%	21.1%	inactive	–	–	–	–	–
O=c1c2ccccc2oc2ccccc12	inactive	inactive	15% (inactive)	9.44%	28%	inactive	–	–	–	–	–
COc1cc(C(=O)OC2CC[C@]3(C)C4CCC5[C@]6(O)CC(O)[C@]7(O)C(CN8CC(C)CCC8[C@]7(C)O)[C@]6(O)C[C@@]53O[C@]24O)cc(OC)c1OC (stereo partly drawn)	inactive	inactive	4.04% (inactive)	17.4%	24.2%	inactive	–	–	–	–	–
COc1ccc(C2CC(=O)c3c(O)cc(OC4OC(COC5OC(C)C(O)C(O)C5O)C(O)C(O)C4O)cc3O2)cc1O (stereo not drawn)	–	–	-2.69% (inactive)	-19%	-20.2%	–	inactive	inactive	–	–	–
CC(C)C1=CC2=CC[C@@H]3[C@@](C)(C(=O)O)CCC[C@]3(C)C2CC1 (stereo partly drawn)	–	–	0.573% (inactive)	-0.0856%	-0.672%	–	inactive	inactive	–	–	–
N=c1ccn2c(n1)O[C@@H]1[C@H](O)[C@H](CO)O[C@@H]12	–	–	-7.95% (inactive)	4.02%	-4.27%	–	inactive	inactive	–	–	–
O=c1c2ccccc2oc2cc(O)c(C3COCC(CO)C(O)C(O)C3O)c(O)c12 (stereo not drawn)	–	–	16.5% (inactive)	22.8%	36.9%	–	inactive	inactive	–	–	–
O=C(O)CCCC[C@@H]1SC[C@H]2NC(=O)N[C@@H]12	–	–	6.17% (inactive)	12.9%	23.3%	–	inactive	inactive	–	–	–
C[N+](C)(C)CCOP(=O)([O-])OP(=O)(O)OCC1OC(n2ccc(N)nc2=O)C(O)C1O (stereo not drawn)	inactive	inactive	5.88% (inactive)	9.36%	16.8%	inactive	–	–	–	–	–
CO/N=C(\C(=O)NC1C(=O)N2C(C(=O)OCOC(=O)C(C)(C)C)=C(/C=C\c3scnc3C)CSC12)c1csc(N)n1 (stereo not drawn)	inactive	inactive	12.3% (inactive)	-4.33%	11.5%	–	–	–	–	–	inactive
NC(Cc1c[nH]c2ccccc12)C(=O)NCC(=O)O (stereo not drawn)	–	–	2.26% (inactive)	-12.4%	-10.5%	–	inactive	inactive	–	–	–
C[C@@]12CCC3c4ccc(O)cc4CCC3C1CCC2O (stereo partly drawn)	inactive	inactive	-2.04% (inactive)	-0.621%	-0.569%	inactive	–	–	–	–	–
CCOC(=O)OC(C)OC(=O)C1N2C(=O)C(NC(=O)C(N)c3ccccc3)C2SC1(C)C (stereo not drawn)	inactive	inactive	6.11% (inactive)	21.6%	29.1%	inactive	–	–	–	–	–
COC(=O)C(N)CS (stereo not drawn)	inactive	inactive	6.93% (inactive)	11.1%	22.7%	inactive	–	–	–	–	–
